Experimental data: article PMC4336329 (PLoS ONE, 2015)
The campaign covered roughly 310,000 compounds. About 14,000 (4.5%) showed an effect of 50% or more. The effect is printed as a negative number. Many of the other results were omitted from the sample, so strong results are more common in it than they were.

Target: human ether-à-go-go-related gene (hERG) potassium channel (human, UniProt Q12809)
Experiment: primary screen, population patch clamp on CHO cells stably expressing hERG; higher = less effect of the substance
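Also: peak tail current of the secondary pulse compared with the same well before compound.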

Chain of human ether-à-go-go-related gene (hERG) potassium channel (Q12809 whole entry, looked up): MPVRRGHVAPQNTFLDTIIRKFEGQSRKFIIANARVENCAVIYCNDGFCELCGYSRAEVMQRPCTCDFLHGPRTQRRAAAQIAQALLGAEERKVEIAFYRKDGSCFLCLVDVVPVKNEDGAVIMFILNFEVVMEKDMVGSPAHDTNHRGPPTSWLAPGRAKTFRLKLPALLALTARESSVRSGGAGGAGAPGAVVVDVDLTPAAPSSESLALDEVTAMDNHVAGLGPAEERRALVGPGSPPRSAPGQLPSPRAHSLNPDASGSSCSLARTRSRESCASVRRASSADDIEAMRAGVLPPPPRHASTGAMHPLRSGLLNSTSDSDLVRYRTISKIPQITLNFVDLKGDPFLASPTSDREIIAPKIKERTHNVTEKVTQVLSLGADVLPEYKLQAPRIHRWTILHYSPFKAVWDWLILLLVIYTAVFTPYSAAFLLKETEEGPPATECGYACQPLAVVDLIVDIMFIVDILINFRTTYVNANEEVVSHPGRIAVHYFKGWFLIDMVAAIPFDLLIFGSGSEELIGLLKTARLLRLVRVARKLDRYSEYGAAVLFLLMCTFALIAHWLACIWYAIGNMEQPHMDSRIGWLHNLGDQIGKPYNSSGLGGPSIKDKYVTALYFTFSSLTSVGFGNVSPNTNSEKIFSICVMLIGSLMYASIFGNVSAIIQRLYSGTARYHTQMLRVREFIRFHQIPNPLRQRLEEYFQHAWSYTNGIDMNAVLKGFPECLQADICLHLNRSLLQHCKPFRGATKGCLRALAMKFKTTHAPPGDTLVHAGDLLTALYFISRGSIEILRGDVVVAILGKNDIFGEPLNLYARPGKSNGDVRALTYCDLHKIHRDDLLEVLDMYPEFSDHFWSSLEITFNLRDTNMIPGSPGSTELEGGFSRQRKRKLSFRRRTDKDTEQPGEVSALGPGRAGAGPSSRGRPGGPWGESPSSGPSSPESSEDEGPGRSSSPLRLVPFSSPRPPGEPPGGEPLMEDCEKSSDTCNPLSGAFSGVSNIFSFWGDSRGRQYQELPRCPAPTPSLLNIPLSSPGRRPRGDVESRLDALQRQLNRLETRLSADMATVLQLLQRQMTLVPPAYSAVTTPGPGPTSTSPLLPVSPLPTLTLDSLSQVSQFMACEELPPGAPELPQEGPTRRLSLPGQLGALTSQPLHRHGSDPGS

Row | Compound | hERG current change (%, negative = inhibition) at 10uM [%]
1 | Cc1cc(/C=C(/C#N)C(=O)O)c(C)n1-c1cccc2ccccc12 | 20.1
2 | Clc1ccc2[nH]c3c(NCCN4CCOCC4)ncnc3c2c1 | -61.8
3 | COc1ccc(OC)c(NC(=O)COC(=O)c2c3c(nc4ccccc24)CCCC3)c1 | 1.03
4 | COc1ccccc1CCNC(=O)C(=O)NCCC1CCCCN1S(=O)(=O)c1cccs1 (stereo not shown) | -6.92
5 | CCOC(=O)C1=C(c2ccccc2)N=C2SCC(=O)N2C1c1ccc(OCC)c(OCC)c1 (stereo not shown) | 6.45
6 | O=C(CN1CCN(S(=O)(=O)N2CCCCC2)CC1)Nc1cc(Cl)cc(Cl)c1 | -32.5
7 | CN1CCC(OC(=O)c2ccc(Cl)cc2Cl)CC1.Cl | -55.9
8 | CCN(Cc1ccccc1)Cc1ccc(OCc2ccccc2)c(OC)c1 | -31.2
9 | COC(=O)c1cccc(NC(=O)CSc2nnc(COc3ccc(C#N)cc3)n2-c2ccccc2)c1 | -73.5
10 | CCN(CC)C(=O)/C(=C/c1cccc([N+](=O)[O-])c1)NC(=O)c1ccco1 | -25.8
11 | Cc1cc[n+](CC(=O)c2ccc(NC(=O)c3ccccc3)cc2)c2ccccc12.[Br-] | 7.1
12 | O=C(O)C(=O)O.O=[N+]([O-])c1ccc(S(=O)(=O)N2CCN(Cc3ccco3)CC2)cc1 | 15.3
13 | CCC(c1nnnn1CCOC)N1CCN(Cc2ccccc2OC)CC1.Cl (stereo not shown) | -6.05
14 | Cc1ccc(N2C(=O)Nc3ccc(Br)cc3C2(O)C(=O)NCCN(C)C)cc1C (stereo not shown) | 21.4
15 | Cc1cc(N2CCCC(C(=O)Nc3ccc4c(c3)CCC4)C2)n2ncnc2n1 (stereo not shown) | -57.2
16 | Cc1ccc(NC(=O)c2ccc(NC(=O)C3CCCCC3C(=O)O)cc2)cc1 (stereo not shown) | 14.4
17 | CCN(CCCNC(=O)c1c(C)cc(=O)oc1C)c1cccc(C)c1 | -65.3
18 | COc1cc(C(=O)N(CCc2ccccc2)C2CC3CCC(C2)N3C)cc(OC)c1OC.Cl.O (stereo not shown) | -38.3
19 | Cc1c(C(=O)N2CCN(CCc3ccccc3)CC2)oc2ccccc12 | -72.4
20 | Cc1nn(C)c(Oc2ccc(Cl)cc2)c1C(=O)O | 12.8
21 | O=C(CCC(=O)NNC(=O)COc1ccc(Br)cc1)NCc1ccccc1 | 19.6
22 | Cc1cccc(NC(=O)CN2CCN(C(=O)C3CCCO3)CC2)c1C (stereo not shown) | 9.91
23 | COc1ccc(NC(=O)Nc2cc(C)ccc2F)cc1 | 0.822

Row | Compound | hERG current change (%, negative = inhibition) at 10uM [%]
24 | CSc1ccccc1C(=O)N1CCC(CCC(=O)NCc2ccc(F)cc2)CC1 | -12.4
25 | Cn1c(SCC(=O)N/N=C/c2ccco2)nc2ccccc21 | -2.38
26 | CC(=O)c1ccc(NC(=O)C2CCCN2S(=O)(=O)c2ccc(F)cc2)cc1 (stereo not shown) | -16.6
27 | Cc1cccc(C)c1NC(=S)N1CCCN(C)CC1 | 15.2
28 | COc1ccccc1C1CC(c2ccc(Cl)cc2)Nc2ncnn21 (stereo not shown) | -44.8
29 | CCc1nc(Nc2ccccc2F)c2oc3ccccc3c2n1.Cl | 6.04
30 | c1ccc2c(c1)[nH]c1c(NCC3CCCO3)ncnc12 (stereo not shown) | 11
31 | CN(Cc1nc2ccccc2c(=O)[nH]1)C(=O)c1ccccc1OCc1ccc(Cl)cc1 | -58.2
32 | CC(C(=O)NC1C(=O)N2C(C(=O)O)=C(CSc3nnnn3C)CSC12)n1cc(Br)cn1 (stereo not shown) | 25.1
33 | CCCCC(c1nnnn1C1CCCC1)N1CCN(C(=O)c2ccco2)CC1.Cl (stereo not shown) | -47
34 | COc1cc(OC)cc(C(=O)OCCNC(=O)Cn2cnc3c2c(=O)n(C)c(=O)n3C)c1 | 0.82
35 | Cc1ccc(NC2=Nc3ccccc3CC2)cc1 | -18.2
36 | O=C(NCCc1ccccc1)c1cccc(Br)c1 | 2.53
37 | O=C(NCc1ccccc1)C1=C[C@@H](c2ccccc2)C[C@@H](OCc2ccc(CO)cc2)O1 | -14.4
38 | CN1C(C(=O)NCc2ccccc2)CC2Cn3c(nc4ccccc43)C21 (stereo not shown) | -0.69
39 | COc1ccc(CC(=O)N2CCN(c3ccc(F)cc3)CC2)cc1 | 1.52
40 | O=C1C(Cl)=C(N2CCOCC2)C(=O)N1c1ccc(Br)cc1 | 14.8
41 | CC(=O)Nc1ccc(S(=O)(=O)NCCC(=O)Nc2cc(C)ccn2)cc1 | 7.68
42 | O=C(c1ccc2ccccc2n1)N1CCN(c2ccccc2Cl)CC1 | -64.8
43 | COc1ccccc1Nc1nc(NCCO)nc(N)c1[N+](=O)[O-] | 2.88
44 | COC(=O)C1=C(N)Oc2cc(C)n(CC3CCCO3)c(=O)c2C1c1ccc(Cl)cc1 (stereo not shown) | -8.41
45 | COc1ccc2c(c1)C1NC(=S)N[C@@](C)(O2)C1C(=O)Nc1ccccc1 (stereo partly shown) | -3.49
46 | COc1ccccc1NC(=O)c1cnc(SC)nc1 | 19.2

Row | Compound | hERG current change (%, negative = inhibition) at 10uM [%]
47 | CC(C)(C)c1ccc(-c2noc(CCC(N)=O)n2)cc1 | -11
48 | Cc1ccc(NC(=S)N(CCN(C)C)C(C)c2ccco2)cc1C (stereo not shown) | -44.3
49 | CC1(C)CC(NC(=S)NC(=O)c2cc(Br)ccc2Cl)CC(C)(C)N1 | -53.3
50 | COC(=O)c1sc(S(=O)(=O)Nc2ccc(Br)cc2)c(C(=O)OC)c1C | 2.75
51 | COc1ccc(NC(=O)CN2CCN(c3ccccc3F)CC2)cc1 | -18.1
52 | COc1cccc(NC(=O)CCNS(=O)(=O)c2cccc3nsnc23)c1 | 1.56
53 | Cc1noc(C)c1C(=O)N1CCN(C(=O)c2sc3cc(Cl)ccc3c2Cl)CC1 | -47.4
54 | O=C(CCn1c(=S)oc2ccccc21)N1CCN(c2ccc(F)cc2)CC1 | -25.3
55 | CN1CCC(NC(=O)c2cc(-c3cccc(Br)c3)nc3ccccc23)CC1 | -69.7
56 | N/C(=N\OC(=O)c1cccnc1)c1ccc(Cl)cc1Cl | 12.7
57 | COC(=O)c1ccsc1NC(=O)CN1CCN(c2ncccn2)CC1 | -1.35
58 | CCn1c(N2CCN(S(=O)(=O)c3ccc(Cl)cc3)CC2)nc2ccccc21 | -48.4
59 | CCOC(=O)c1nn(-c2ccc(C)cc2)c(=O)cc1OCC(=O)Nc1cccc(OC)c1 | 1.6
60 | C(=N\NC1=Nc2cccc3cccc1c23)/c1cccnc1 | -5.08
61 | CC1CCCCN1CCCNC(=O)c1nn(C)c2c1CSc1ccccc1-2 (stereo not shown) | -67.1
62 | C/C(=N\NC(=O)c1cc(-c2ccc(Br)s2)[nH]n1)c1ccncc1 | 11.1
63 | COc1ccc(S(=O)(=O)Nc2c(NC3CCCCC3)c3ccccc3oc2=O)cc1OC | -6.99
64 | CCOc1cc(/C=N/NC(=O)c2cccnc2)cc(Br)c1OCC(N)=O | -22.5
65 | CC(C)C1NC(=S)N(Cc2ccccc2)C1=O (stereo not shown) | 5.2
66 | CCOc1ccc(OCC(=O)Nc2ccc(OC)cc2[N+](=O)[O-])cc1 | 3.3
67 | Cc1ccc2c(c1)N(CC(=O)N1CCOCC1)C(=O)CO2 | 4.9
68 | Clc1ccc(OCCN2CCCCC2)c(Cl)c1.O=C(O)C(=O)O | -16.2
69 | N=C1C(c2nc3ccccc3[nH]2)=C(O)CN1NC(=O)c1c[nH]c2ccccc12 | 17

Row | Compound | hERG current change (%, negative = inhibition) at 10uM [%]
70 | Cc1ccc(C(=O)NCCCNC(=O)c2ccco2)cc1C | 14.7
71 | CN1C(C(=O)NCC2CC2)CC2Cn3c(nc4ccccc43)C21 (stereo not shown) | 15.5
72 | Cc1ccc(NC(=O)CCN2C(=O)c3ccccc3C2=O)cc1C | 4.19
73 | O=C(Oc1c(-c2ccccc2)c(=O)n2c3c(cccc13)CC2)c1ccc(F)cc1 | 10.4
74 | Cc1cccc(C)c1NC(=O)CSc1nnc(-c2ccco2)n1N | -4.1
75 | O=C(c1ccccc1F)N1CCN(Cc2nc3sc4c(c3c(=O)[nH]2)CCCC4)CC1 | -81.6
76 | CCCc1nc2c(sc3nc4c(cc32)COC(C)(C)C4)c(=O)n1CCN(CC)CC | -17.8
77 | OCC(CO)(CO)n1cnnn1 | 12.3
78 | CN(C(=O)C1CCC(=O)N(CCCN2CCCC2=O)C1)C(C1CC1)C1CC1 (stereo not shown) | 12.1
79 | Cc1ccc(NC(=O)C2CCCN2S(=O)(=O)c2ccc(-c3ccc(=O)[nH]n3)s2)c(C)c1 (stereo not shown) | -15.4
80 | Cc1sc2nc(CN3CCCC3)nc(Cl)c2c1C | -4.03
81 | CC(C)(C)NC(=O)Cn1c(=O)c(=O)n(Cc2ccccc2)c2ccc(Cl)cc21 | -0.233
82 | Clc1ccc(C2=C3CCCCn4c(-c5ccccc5)c[n+](c43)C2)cc1.[Br-] | -82.1
83 | O=C(O)c1ccc(-[n+]2c(-c3ccccc3)cc(-c3ccccc3)cc2-c2ccccc2)cc1.[O-][Cl+3]([O-])([O-])[O-] | 14.8
84 | CCOC(=O)C1(Cc2ccccc2C(F)(F)F)CCN(C(=O)c2cc(C(C)=O)n[nH]2)CC1 | -57.2
85 | CCCCCn1c(CN2CCN(C(=O)OCC)CC2)nc2c1c(=O)[nH]c(=O)n2C | -69.8
86 | O=C1CC2(CCCCC2)Oc2ccc(OCC(=O)N3CCOCC3)cc21 | 3.3
87 | CCn1c(=O)cc(OCC(=O)NCCCN2CCN(c3cccc(Cl)c3)CC2)c2ccccc21 | -61.1
88 | O=C(Nc1cccc(S(=O)(=O)N2CCCCCC2)c1)C1CCC1 | -57.4
89 | CC(=O)Nc1ccc(NC(=O)C2CCN(C(=O)C3CC(=O)N(c4ccc(C)cc4)C3)CC2)cc1 (stereo not shown) | 12.4
90 | CCC(C)C(NC(N)=O)C(=O)Nc1ccc(C)c(Cl)c1 (stereo not shown) | 10.9
91 | O=C(NCCCN1CCCC1=O)C1CCN(S(=O)(=O)c2cccc(Cl)c2Cl)CC1 | -18.7
